# Results as given in the supplement of paper PMC8728848.
# This is one part of a sample in which the strongest signals are shown more often than they occur.
# B1: Clone646PsrP (Streptococcus pneumoniae) (protein)
# chain: MDHHHHHHHHASENLYFQGAPAINASLNIAKSETKVYTGEGVDSVYRVPIYYKLKVTNDGSKLTFTYTVTYVNPKTNDLGNISSMRPGYSIYNSGTSTQTMLTLGSDLGKPSGVKNYITDKNGRQVLSYNTSTMTTQGSGYTWGNGAQMNGFFAKKGYGLTSSWTVPITGTDTSFTFTPYAARTDRIGINYFNGGGKVVESSTTSQSLSQSKSLSVSAS
# Experiments:
# Assay in all cases: glycan array binding signal (z-score within array); higher = stronger binding
# Details in all cases: glycan notation: IUPAC condensed, linker removed
# [1] = target: Gal(b1-4)GlcNAc(b1-3)[GlcNAc(b1-6)]Gal(b1-4)GlcNAc
# Method in brief: (§1)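 The binding signal is a Z-score computed within each array. Data were drawn from 3228 arrays in the Consortium for Functional Glycomics database, restricted to those with a known protein sequence. Scores were averaged over arrays of the same protein sequence at different concentrations or buffers, and over linkers, and negative values can be taken as non-binding.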
# Gal(b1-4)GlcNAc6P = target: Gal(b1-4)GlcNAc6P
# Method in brief: as §1
# Gal3S(b1-4)Glc = target: Gal3S(b1-4)Glc
# Method in brief: as §1
# Gal3S(b1-4)Glc6S = target: Gal3S(b1-4)Glc6S
# Method in brief: as §1
# [2] = target: Gal3S(b1-4)[Fuc(a1-3)]GlcNAc6S
# Method in brief: as §1
# Gal3S6S(b1-4)GlcNAc = target: Gal3S6S(b1-4)GlcNAc
# Method in brief: as §1
# Gal4S6S(b1-4)GlcNAc = target: Gal4S6S(b1-4)GlcNAc
# Method in brief: as §1
# Gal6S(b1-4)Glc = target: Gal6S(b1-4)Glc
# Method in brief: as §1
# [3] = target: GalNAc(a1-3)GalNAc(b1-3)Gal(a1-4)Gal(b1-4)Glc
# Method in brief: as §1
# [4] = target: GalNAc(a1-3)GalNAc(b1-3)Gal(a1-4)Gal(b1-4)GlcNAc
# Method in brief: as §1
# GalNAc(b1-4)Gal(b1-4)Glc = target: GalNAc(b1-4)Gal(b1-4)Glc
# Method in brief: as §1
# GalNAc3S(b1-4)GlcNAc = target: GalNAc3S(b1-4)GlcNAc
# Method in brief: as §1
# [5] = target: Glc(a1-6)Glc(a1-6)Glc(a1-6)Glc
# Method in brief: as §1
# [6] = target: GlcNAc(b1-3)Gal(b1-4)GlcNAc(b1-3)Gal(b1-4)GlcNAc(b1-3)Gal(b1-4)GlcNAc(b1-3)Gal(b1-4)GlcNAc(b1-2)Man(a1-3)[GlcNAc(b1-3)Gal(b1-4)GlcNAc(b1-3)Gal(b1-4)GlcNAc(b1-3)Gal(b1-4)GlcNAc(b1-3)Gal(b1-4)GlcNAc(b1-2)Man(a1-6)]Man(b1-4)GlcNAc(b1-4)[Fuc(a1-6)]GlcNAc
# Method in brief: as §1
# [7] = target: GlcNAc(b1-4)[GlcNAc(b1-6)]GalNAc
# Method in brief: as §1
# [8] = target: Man(a1-3)[Man(a1-6)]Man(a1-6)[Man(a1-2)Man(a1-3)]Man(b1-4)GlcNAc(b1-4)GlcNAc
# Method in brief: as §1
# [9] = target: Man(a1-3)[Man(a1-6)]Man(a1-6)[Man(a1-3)]Man
# Method in brief: as §1
# Man(a1-6)Man = target: Man(a1-6)Man
# Method in brief: as §1
# [10] = target: Neu5Ac(a2-3)Gal(b1-3)[Fuc(a1-4)]GlcNAc(b1-3)Gal(b1-4)[Fuc(a1-3)]GlcNAc
# Method in brief: as §1
# [11] = target: Neu5Ac(a2-3)Gal(b1-3)[Neu5Ac(a2-6)]GalNAc
# Method in brief: as §1
# [12] = target: Neu5Ac(a2-3)Gal(b1-4)GlcNAc(b1-2)Man
# Method in brief: as §1
# [13] = target: Neu5Ac(a2-3)Gal(b1-4)GlcNAc(b1-2)Man(a1-3)[GlcNAc(b1-4)][Neu5Ac(a2-3)Gal(b1-4)GlcNAc(b1-2)Man(a1-6)]Man(b1-4)GlcNAc(b1-4)GlcNAc
# Method in brief: as §1
# [14] = target: Neu5Ac(a2-3)[GalNAc(b1-4)]Gal(b1-4)GlcNAc
# Method in brief: as §1
# [15] = target: Neu5Ac(a2-6)Gal(b1-4)GlcNAc(b1-2)Man(a1-3)[Gal(b1-4)GlcNAc(b1-2)Man(a1-6)]Man(b1-4)GlcNAc(b1-4)GlcNAc
# Method in brief: as §1
# [16] = target: Neu5Ac(a2-6)Gal(b1-4)GlcNAc(b1-2)Man(a1-3)[GlcNAc(b1-4)][Neu5Ac(a2-6)Gal(b1-4)GlcNAc(b1-2)Man(a1-6)]Man(b1-4)GlcNAc(b1-4)GlcNAc
# Method in brief: as §1
# [17] = target: Neu5Ac(a2-6)Gal(b1-4)GlcNAc(b1-2)[Neu5Ac(a2-6)Gal(b1-4)GlcNAc(b1-4)]Man(a1-3)[GlcNAc(b1-4)][Neu5Ac(a2-6)Gal(b1-4)GlcNAc(b1-2)[Neu5Ac(a2-6)Gal(b1-4)GlcNAc(b1-6)]Man(a1-6)]Man(b1-4)GlcNAc(b1-4)GlcNAc
# Method in brief: as §1
# [18] = target: Neu5Ac(a2-6)Gal(b1-4)GlcNAc(b1-3)Gal(b1-4)GlcNAc(b1-2)Man(a1-3)[Neu5Ac(a2-6)Gal(b1-4)GlcNAc(b1-3)Gal(b1-4)GlcNAc(b1-2)Man(a1-6)]GalNAc
# Method in brief: as §1
# [19] = target: Neu5Ac(a2-6)GalNAc(b1-4)GlcNAc6S
# Method in brief: as §1
# Neu5Ac(a2-8)Neu5Ac = target: Neu5Ac(a2-8)Neu5Ac
# Method in brief: as §1
# [20] = target: Neu5Ac(a2-8)Neu5Ac(a2-8)Neu5Ac(a2-8)Neu5Ac(a2-3)[GalNAc(b1-4)]Gal(b1-4)Glc
# Method in brief: as §1
binder,measurement,setting,value
B1,glycan array binding signal (z-score),[1],-0.238
same,glycan array binding signal (z-score),Gal(b1-4)GlcNAc6P,2.57
same,glycan array binding signal (z-score),Gal3S(b1-4)Glc,1.81
same,glycan array binding signal (z-score),Gal3S(b1-4)Glc6S,1.63
same,glycan array binding signal (z-score),[2],3.08
same,glycan array binding signal (z-score),Gal3S6S(b1-4)GlcNAc,2.75
same,glycan array binding signal (z-score),Gal4S6S(b1-4)GlcNAc,0.386
same,glycan array binding signal (z-score),Gal6S(b1-4)Glc,-0.221
same,glycan array binding signal (z-score),[3],-0.265
same,glycan array binding signal (z-score),[4],-0.546
same,glycan array binding signal (z-score),GalNAc(b1-4)Gal(b1-4)Glc,2.93
same,glycan array binding signal (z-score),GalNAc3S(b1-4)GlcNAc,2.09
same,glycan array binding signal (z-score),[5],3.01
same,glycan array binding signal (z-score),[6],-0.863
same,glycan array binding signal (z-score),[7],-0.205
same,glycan array binding signal (z-score),[8],1.06
same,glycan array binding signal (z-score),[9],3.32
same,glycan array binding signal (z-score),Man(a1-6)Man,4.74
same,glycan array binding signal (z-score),[10],-0.482
same,glycan array binding signal (z-score),[11],-0.254
same,glycan array binding signal (z-score),[12],2.89
same,glycan array binding signal (z-score),[13],-0.995
same,glycan array binding signal (z-score),[14],-0.733
same,glycan array binding signal (z-score),[15],-0.713
same,glycan array binding signal (z-score),[16],-0.966
same,glycan array binding signal (z-score),[17],-0.332
same,glycan array binding signal (z-score),[18],-0.421
same,glycan array binding signal (z-score),[19],-0.113
same,glycan array binding signal (z-score),Neu5Ac(a2-8)Neu5Ac,0.174
same,glycan array binding signal (z-score),[20],-0.64
